In the library only some 3.6% were active in any assay of this set; here they are far more common.
ERb coact inh – blocks coactivator binding to human estrogen receptor beta; Q92731; TR-FRET ER-beta LBD / SRC1-Cy5 peptide binding; receptor agonist-loaded with 1 µM estradiol; inhibition, % at 25.6 µM; 86,000 compounds, 1.3% hits; AID 633;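 active means compounds whose percent inhibition of the receptor-coactivator binding signal exceeds about 50% in the single-dose screen, limit read from the data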;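 further: 0% = receptor plus peptide wells without compound and 100% = peptide-only wells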
Target sequence (Q92731 whole entry, looked up, the tested form may be a part): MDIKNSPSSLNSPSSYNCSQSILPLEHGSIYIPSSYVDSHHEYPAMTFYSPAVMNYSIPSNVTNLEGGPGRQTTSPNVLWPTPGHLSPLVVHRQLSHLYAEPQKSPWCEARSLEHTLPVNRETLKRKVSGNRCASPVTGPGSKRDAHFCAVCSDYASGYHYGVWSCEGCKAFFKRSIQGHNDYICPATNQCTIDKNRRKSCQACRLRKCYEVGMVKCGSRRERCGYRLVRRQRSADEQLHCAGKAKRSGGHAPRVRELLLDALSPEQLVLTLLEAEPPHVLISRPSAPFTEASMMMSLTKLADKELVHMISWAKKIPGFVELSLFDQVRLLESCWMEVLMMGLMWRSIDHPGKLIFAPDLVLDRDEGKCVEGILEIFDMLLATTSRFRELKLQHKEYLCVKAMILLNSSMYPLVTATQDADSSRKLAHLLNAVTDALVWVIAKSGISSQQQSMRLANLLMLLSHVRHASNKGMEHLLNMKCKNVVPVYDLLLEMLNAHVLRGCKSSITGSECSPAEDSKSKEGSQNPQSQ
NFkB transloc pot – enhances IL-1B driven NFkB nuclear translocation | activation, % at 2 µM | HUVEC IL-1B NFkB p65 nuclear translocation imaging | 94,000 compounds, 0.3% hits | AID 819;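 active means activation above 40%, about the mean plus 3 SD, also judged a hit on visual image review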;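 further: percent activation is computed from the nuclear over cytoplasmic p65 intensity ratio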
ERa SRC1 inh – blocks coactivator binding to human estrogen receptor alpha; P03372; TR-FRET ER-alpha LBD / SRC-1 peptide, estradiol-bound; inhibition, % at 25.6 µM; 86,000 compounds, 1.7% hits; AID 629; in the data active means inhibition above about 50%;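 further: 0% = receptor plus peptide control and 100% = peptide only without receptor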
IL1B NFkB inh – blocks IL-1B driven NFkB nuclear translocation in HUVEC cells; 94,000 compounds, 0.43% hits; HUVEC IL-1B NFkB p65 nuclear translocation imaging; inhibition, % at 2 µM; AID 796;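 active means inhibition above about 30% together with a positive call from visual inspection of the well image, limit read from the data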;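 further: nuclear over cytoplasmic p65 intensity ratio measured by imaging; 0% = IL-1B stimulated DMSO wells and 100% = unstimulated DMSO wells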
ERa coact pot – ER-alpha (human) coactivator binding potentiation; TR-FRET ERalpha-LBD/SRC-Cy5 coactivator binding, 2 h; 100 = basal binding, no effect; coactivator binding (% of control), % at 25.6 µM; 86,000 compounds, 1.3% hits; AID 639; in the data active means activity above about 200%;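 further: binding measured in presence of low estradiol as agonist stimulus; 0% = peptide alone without receptor and 100% = receptor with peptide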
IL1B cytotox – HUVEC cytotoxicity counter-screen, IL-1B stimulated; HUVEC cell count loss, Hoechst imaging; cell count reduction, % at 2 µM; 94,000 compounds, 0.41% hits; AID 845;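 active means cell count reduction more than 3 SD above the screen-wide mean, cut at about 70% in these data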;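 further: normalized per plate to untreated control cells as the no-loss baseline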
Active calls of the source: *; · = no result given; [ ] = dose if it differs, or a comment.

SMILES | ERb coact inh | NFkB transloc pot | ERa SRC1 inh | IL1B NFkB inh | ERa coact pot | IL1B cytotox
COc1ccc(CNC(=O)C2CC(c3cccc(OC)c3)=NO2)cc1 (stereo unspecified) | 73*[fluorescence artefact?] | -3 | -6 | 3 | 108 | -4
CCc1ccc(CNc2ccc(O)cc2)cc1 | 56*[fluorescence artefact?] | 12 | 26 | -12 | 71 | 2
Cc1ccc(S(=O)(=O)N(CC(=O)N2CCC(C)CC2)c2cccc(C)c2)cc1 | -3 | -13 | -2 | 13 | 93 | -122
Nc1cc(C2CCCC2)nn1-c1ccccc1 | -8 | -8 | -63 | 8 | 127 | -8
CC(=O)c1oc2ccccc2c1NC(=O)COC(=O)c1ccc(-n2nc(C)cc2C)cc1 | 32 | · | 75*[fluorescence artefact?] | · | 79 | ·
N/C(Cc1ccc([N+](=O)[O-])cc1)=N\OC(=O)C(c1ccccc1)c1ccccc1 | · | -5 | · | 5 | · | -43
COc1ccc2nc(SCC(=O)Nc3ccc(S(=O)(=O)N4CCCC4)cc3)c(C#N)cc2c1 | 40 | 2 | 19 | -2 | 509*[fluorescence artefact?] | -34
CCC1SC(N)=NC1=O (stereo unspecified) | -6 | 9 | -1 | -8 | 114 | -34
Nn1c(COc2ccccc2)nnc1SCC(=O)O | -3 | 5 | -2 | -5 | 252*[fluorescence artefact?] | 19
Cc1nn2c(N3CCN(C(=O)c4ccco4)CC3)cc(C(C)(C)C)nc2c1-c1ccc(Cl)cc1 | · | -2 | · | 2 | · | 25
CN(c1ccccc1C(=O)Nc1ccc2c(c1)OCCO2)S(C)(=O)=O | -25 | 14 | -23 | -14 | 121 | -43
CCOc1ccccc1C(=O)N(Cc1ccccc1)Cc1cc2cc3c(cc2[nH]c1=O)OCCO3 | 4 | 12 | 10 | -12 | 105 | -22
CCCCSc1nc2c(cnn2-c2ccc(Cl)cc2)c(=O)[nH]1 | -5 | -3 | 0 | 3 | 147 | -19
Cn1c(=O)c2c(nc(Oc3ccc4c(c3)OCO4)n2Cc2ccc(F)cc2)n(C)c1=O | · | 6 | · | -6 | · | -9
CC1(C)CC(=O)c2c(oc3cc(O)c(O)cc23)C1 | 58*[fluorescence artefact?] | -9 | 27 | 10 | 71 | -163
O=c1[nH][nH]c(-c2ccccc2)c1C=Nc1ccccc1Cl | · | 1 | · | -1 | · | -16
COc1ccc2c(-c3ccccc3)cc3nnnn3c2c1 | 16 | 4 | 17 | -4 | 206* | 1
CCNc1nc(OC)nc(SCC(N)=O)n1 | -9 | 5 | -4 | -5 | 114 | -9
O=C(CSc1ccc(Cl)cc1)Nn1cnnc1 | 10 | 5 | 12 | -5 | 76 | 18
Cn1c(=O)c2c(nc(NCCc3ccccc3)n2CC(=O)NCCc2ccccc2)n(C)c1=O | 34 | 8 | 17 | -8 | 229*[fluorescence artefact?] | -45
Nc1ccc(C(O)(C(F)(F)F)C(F)(F)F)cc1 | -7 | 2 | 2 | -2 | 104 | -5
O=C(Nc1ccc(-c2noc(-c3cccs3)n2)cc1)c1cccnc1 | 2 | 2 | -17 | -2 | 364* | 32
CCOC(=O)NCc1ccc2c(c1)cc(C)n2C | · | 10 | · | -10 | · | -18
Cc1ccc(S(=O)(=O)Nc2ccc(-c3nc4cc(NS(=O)(=O)c5ccc(C)cc5)ccc4o3)cc2)cc1 | · | 0 | · | 0 | · | -2
CCOC(=O)c1cccc(NC(=O)COC)c1 | -2 | -10 | -3 | 10 | 97 | -1
SMILES | ERb coact inh | NFkB transloc pot | ERa SRC1 inh | IL1B NFkB inh | ERa coact pot | IL1B cytotox
Cc1ccc(S(=O)(=O)Cc2ccc(C(=O)N3CCCCCC3)o2)cc1 | 8 | -2 | 5 | 2 | 101 | -9
O=C(O)CCC(=O)Nc1ccc(C(=O)N2CCCCC2)cc1 | 9 | 1 | -3 | -1 | 104 | 88*
COC(=O)c1ccc(Cl)c(NS(=O)(=O)c2ccc3c(c2)OCCO3)c1 | 3 | 15 | 7 | -15 | 126 | -115
CCOC(=O)c1c(C)oc2c1c(C(c1ccncc1)N1CCOCC1)c(O)c1ccccc12 (stereo unspecified) | 71*[fluorescence artefact?] | -6 | 68*[fluorescence artefact?] | 6 | 93 | 19
N/C(=N\c1nc2ccccc2o1)NC(=O)c1ccccc1NC(=O)c1ccccc1 | 82* | -5 | -2 | 5 | 122 | -6
COc1ccc(CNc2oc(COc3ccccc3Cl)nc2C#N)cc1 | 10 | -2 | 0 | 2 | 228*[fluorescence artefact?] | 22
Cc1ccc2c(c1)N(CC(=O)NC1CCC(C)CC1)C(=O)CO2 (stereo unspecified) | -4 | 7 | 3 | -7 | 120 | 6
CCOC(=O)C(C)Oc1cccc2c(=O)n(CC(=O)Nc3ccc4c(c3)OCCO4)ccc12 (stereo unspecified) | 28 | -6 | 24 | 6 | 324* | -15
COc1ccc(-c2csc(N3CCC(C(N)=O)(N4CCCCC4)CC3)n2)cc1 | -3 | -6 | -7 | 6 | 93 | -14
CCC(=O)Nc1nnc(SCC(=O)N2c3ccccc3CC2C)s1 (stereo unspecified) | -5 | 1 | -5 | 0 | 122 | 12
COC(=O)c1oc2ccc(Br)cc2c1-n1cccc1 | -3 | -40 | 2 | 40* | 106 | -81
COc1ccc2[nH]c(=O)c(NC(N)=S)nc2c1 | · | -7 | · | 6 | · | 89*
Cn1c(=O)c(C(=O)Nc2ccccn2)c(O)c2ccccc21 | 10 | -7 | -5 | 8 | 286*[fluorescence artefact?] | -10
O=C(c1cc(-c2ccco2)on1)N1CCCc2ccccc21 | 52* | -4 | 66* | 4 | 95 | -7
CCOC(=O)c1cccc(NS(=O)(=O)c2ccc(NC(C)=O)cc2)c1 | -2 | 1 | -1 | -2 | 89 | -86
CCCn1c(SCC(=O)Nc2ccc(OCC)cc2)nnc1C(C)C | -5 | 21 | 5 | -21 | 100 | -10
CCCc1cc(=O)oc2cc(OCC(=O)OC)cc(OCC(=O)OC)c12 | 22 | 15 | -4 | -16 | 622*[fluorescence artefact?] | -4
O=C(COC(=O)c1cnccn1)NCc1ccccc1 | -8 | 2 | -7 | -2 | 94 | -1
O=C(NCc1ccco1)c1ccc(S(=O)(=O)N2CCOCC2)cc1 | 56*[fluorescence artefact?] | 10 | 70*[fluorescence artefact?] | -10 | 37 | 7
CCC(=O)N1CCn2c1nc1ccccc12 | 55*[fluorescence artefact?] | -5 | 5 | 5 | 91 | -20
CCCCS(=O)(=O)Nc1ccc2ncn(C)c(=O)c2c1 | -5 | 3 | 3 | -3 | 85 | 72*
CCn1ncc([N+](=O)[O-])c1C(=O)N1CCCC1 | · | 0 | · | 0 | · | 8
CC1Cc2ccccc2N1C(=O)CSc1nnnn1C1CCCC1 (stereo unspecified) | 4 | -2 | -4 | 2 | 109 | 11

Screening results deposited in PubChem BioAssay by several laboratories.
